Legend:
[1] = molecular target: T1, ETS1 (UniProt P14921); assay: ETS1 binding intensity (PBM fluorescence), ETS1 alone (arbitrary fluorescence units); higher = stronger binding; conditions: ETS1 concentration 1 nM; RUNX1 concentration 0 nM
T1 sequence: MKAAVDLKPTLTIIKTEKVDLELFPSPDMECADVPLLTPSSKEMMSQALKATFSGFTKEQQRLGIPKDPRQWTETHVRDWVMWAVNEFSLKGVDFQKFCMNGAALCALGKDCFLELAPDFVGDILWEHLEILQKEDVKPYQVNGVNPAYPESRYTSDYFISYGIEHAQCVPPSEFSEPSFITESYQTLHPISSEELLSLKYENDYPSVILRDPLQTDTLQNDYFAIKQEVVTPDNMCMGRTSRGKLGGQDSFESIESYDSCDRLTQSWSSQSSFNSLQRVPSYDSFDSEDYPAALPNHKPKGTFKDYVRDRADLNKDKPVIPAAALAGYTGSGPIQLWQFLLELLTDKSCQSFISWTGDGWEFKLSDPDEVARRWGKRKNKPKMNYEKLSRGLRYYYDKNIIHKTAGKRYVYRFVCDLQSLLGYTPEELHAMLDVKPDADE

[2] = molecular target: RUNX1 (UniProt Q01196); assay: RUNX1 binding intensity (PBM fluorescence), RUNX1 alone (arbitrary fluorescence units); higher = stronger binding; conditions: RUNX1 concentration 2 nM; ETS1 concentration 0 nM
Protocol: (§1)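 Cooperative gcPBM on 36-bp genomic probes with neighbouring ETS1 and RUNX1 sites. Recombinant human RUNX1 (2 nM) was incubated alone or with ETS1 (25 nM) and detected with anti-RUNX1 antibody plus Alexa488 secondary. Values are medians over 4 replicate spots; the RUNX1+ETS1 data were normalised to the RUNX1-only data. The probes sit in constant array flanks that are not printed.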

[3] = molecular target: T1, ETS1; assay: ETS1 binding intensity (PBM fluorescence) in presence of RUNX1, normalised to ETS1-only experiment (arbitrary fluorescence units); higher = stronger binding; conditions: ETS1 concentration 1 nM; RUNX1 concentration 25 nM
[4] = molecular target: RUNX1 (UniProt Q01196); assay: RUNX1 binding intensity (PBM fluorescence) in presence of ETS1, normalised to RUNX1-only experiment (arbitrary fluorescence units); higher = stronger binding; conditions: RUNX1 concentration 2 nM; ETS1 concentration 25 nM
Protocol: as §1
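For RUNX1 binding intensity (PBM fluorescence) in presence of ETS1, normalised to RUNX1-only experiment in this document: Full-length recombinant human ETS1 or RUNX1 bound to double-stranded 36-bp genomic probes on microarrays, detected by protein-specific primary antibody and Alexa488 secondary, spot fluorescence as median of four replicate spots.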
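For RUNX1 binding intensity (PBM fluorescence), RUNX1 alone in this document: Full-length recombinant human RUNX1 bound to double-stranded 36-bp genomic probes on a high-density microarray, scored as Alexa488 fluorescence per spot via anti-RUNX1 antibody, median of four replicate spots.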

RUNX1, sequence (Q01196 whole entry): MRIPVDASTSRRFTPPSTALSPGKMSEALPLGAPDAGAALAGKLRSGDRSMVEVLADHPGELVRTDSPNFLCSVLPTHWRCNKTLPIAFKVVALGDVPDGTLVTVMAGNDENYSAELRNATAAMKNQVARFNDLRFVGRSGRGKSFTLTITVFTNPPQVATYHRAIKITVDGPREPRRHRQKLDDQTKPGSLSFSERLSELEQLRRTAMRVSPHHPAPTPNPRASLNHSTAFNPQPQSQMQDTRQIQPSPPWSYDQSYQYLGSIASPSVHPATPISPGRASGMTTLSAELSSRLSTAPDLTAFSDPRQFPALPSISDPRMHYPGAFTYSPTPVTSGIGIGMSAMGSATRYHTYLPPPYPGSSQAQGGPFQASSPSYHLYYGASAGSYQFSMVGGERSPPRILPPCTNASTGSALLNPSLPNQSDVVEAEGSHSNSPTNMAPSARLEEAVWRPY

## TTACAATCATTTCCTCTCTGTGGTTTGGTGACAAAT
[1]
  ETS1 binding intensity: 722
[2]
  RUNX1 binding intensity: 1620
[3]
  ETS1 binding intensity: 2000
[4]
  RUNX1 binding intensity: 3180

## GACGGCCCCAGCGGAAGTGGTTGCCTTGGTTTGCGC
[1]
  ETS1 binding intensity: 9920
[2]
  RUNX1 binding intensity: 734
[3]
  ETS1 binding intensity: 10300
[4]
  RUNX1 binding intensity: 2190

## CTTCAGCCGCCACTTCCCCGCCCCCGCAGCCCGACA
[1]
  ETS1 binding intensity: 936
[2]
  RUNX1 binding intensity: 1290
[3]
  ETS1 binding intensity: 925
[4]
  RUNX1 binding intensity: 1290

## GCCATCCGCAGGACTCCGCGTTCTCGCGGTAAGTGG
[1]
  ETS1 binding intensity: 384
[2]
  RUNX1 binding intensity: 736
[3]
  ETS1 binding intensity: 464
[4]
  RUNX1 binding intensity: 883

## GGAGGAAGAGGAGGATGTGGTGAGCCGCTCCCCGCC
[1]
  ETS1 binding intensity: 923
[2]
  RUNX1 binding intensity: 782
[3]
  ETS1 binding intensity: 1870
[4]
  RUNX1 binding intensity: 1260

## CGCCGGATGCATAAAAGACTGGCTGCGGTGGCTCAG
[1]
  ETS1 binding intensity: 604
[2]
  RUNX1 binding intensity: 724
[3]
  ETS1 binding intensity: 1300
[4]
  RUNX1 binding intensity: 973

## AGTGGCTACCACTTCCTTCTCTTACCACAGTTCCTT
[1]
  ETS1 binding intensity: 442
[2]
  RUNX1 binding intensity: 1550
[3]
  ETS1 binding intensity: 607
[4]
  RUNX1 binding intensity: 4520

## TGCGCCGGGAGGAAGGGCTCCAAAACCACAGGGCGG
[1]
  ETS1 binding intensity: 411
[2]
  RUNX1 binding intensity: 900
[3]
  ETS1 binding intensity: 1400
[4]
  RUNX1 binding intensity: 927

## AACAGTACTTCCGGGGCAAGTGAGCGCCCACAAGGC
[1]
  ETS1 binding intensity: 934
[2]
  RUNX1 binding intensity: 806
[3]
  ETS1 binding intensity: 1300
[4]
  RUNX1 binding intensity: 1970

## GCCTCCTCAGGAAATTGCCCAAAATAGCCACATGTC
[1]
  ETS1 binding intensity: 735
[2]
  RUNX1 binding intensity: 1090
[3]
  ETS1 binding intensity: 667
[4]
  RUNX1 binding intensity: 1240

## CTTTGCTGCCGCCTTCCTGTGCGGGGCCGTGGCGGC
[1]
  ETS1 binding intensity: 493
[2]
  RUNX1 binding intensity: 720
[3]
  ETS1 binding intensity: 389
[4]
  RUNX1 binding intensity: 1020

## GTGGAAAGGAAATGTGTCATCTGTGGTTTGGTTTTA
[1]
  ETS1 binding intensity: 645
[2]
  RUNX1 binding intensity: 1060
[3]
  ETS1 binding intensity: 2110
[4]
  RUNX1 binding intensity: 1410

## GCGGCTGAGAACACAGGATGTGGCTTTTGGCAGATG
[1]
  ETS1 binding intensity: 6080
[2]
  RUNX1 binding intensity: 674
[3]
  ETS1 binding intensity: 12800
[4]
  RUNX1 binding intensity: 1680

## GCTTGCTCCCACAGGAAACCGCAGGCTTCGGGCACA
[1]
  ETS1 binding intensity: 3190
[2]
  RUNX1 binding intensity: 7370
[3]
  ETS1 binding intensity: 9810
[4]
  RUNX1 binding intensity: 12000

## GGAATTTCTTTTTCCGGTCCCGCAGGGTCAGCTGAG
[1]
  ETS1 binding intensity: 1240
[2]
  RUNX1 binding intensity: 735
[3]
  ETS1 binding intensity: 1520
[4]
  RUNX1 binding intensity: 1750

## GACTATGTGCTTCCGGTCTCCAATACCGCAGGAGGG
[1]
  ETS1 binding intensity: 4950
[2]
  RUNX1 binding intensity: 981
[3]
  ETS1 binding intensity: 13600
[4]
  RUNX1 binding intensity: 2690

## GCAGAGAGATTGGCCGGATGCGGTGGCTCACGCCTT
[1]
  ETS1 binding intensity: 4850
[2]
  RUNX1 binding intensity: 683
[3]
  ETS1 binding intensity: 8930
[4]
  RUNX1 binding intensity: 1140

## CACCTGCAGTGAAGAGGATGTGGGCAAAGATTATGC
[1]
  ETS1 binding intensity: 1350
[2]
  RUNX1 binding intensity: 746
[3]
  ETS1 binding intensity: 2180
[4]
  RUNX1 binding intensity: 1100

## AAACCAGAGGAAGTGGATTCCAACCACAAACCTCAC
[1]
  ETS1 binding intensity: 750
[2]
  RUNX1 binding intensity: 1080
[3]
  ETS1 binding intensity: 4210
[4]
  RUNX1 binding intensity: 2100

## CTTATCTTCTTCCTGTGAGCTGTGTGTGGGTGGCTC
[1]
  ETS1 binding intensity: 489
[2]
  RUNX1 binding intensity: 942
[3]
  ETS1 binding intensity: 397
[4]
  RUNX1 binding intensity: 1580

## TTTCTGACACTCTCAGGATGTGGGTTTTCGCACTGT
[1]
  ETS1 binding intensity: 1230
[2]
  RUNX1 binding intensity: 797
[3]
  ETS1 binding intensity: 6000
[4]
  RUNX1 binding intensity: 1350

## TACTTCTTCCTGGCAGAGACCGGGAGTGCGGTCCGC
[1]
  ETS1 binding intensity: 471
[2]
  RUNX1 binding intensity: 745
[3]
  ETS1 binding intensity: 588
[4]
  RUNX1 binding intensity: 920

## GAGAGAGGCAGGAAGTGTTGTGGTTATTGTTTGAGC
[1]
  ETS1 binding intensity: 4710
[2]
  RUNX1 binding intensity: 1240
[3]
  ETS1 binding intensity: 24200
[4]
  RUNX1 binding intensity: 2210

## AGCTCCCCTCCCCGGAAACTTGACCACCTAGCCCAG
[1]
  ETS1 binding intensity: 1510
[2]
  RUNX1 binding intensity: 875
[3]
  ETS1 binding intensity: 1660
[4]
  RUNX1 binding intensity: 813

## ATATATCACCCCTTCCTTGCAAAACCACAAGACCAA
[1]
  ETS1 binding intensity: 508
[2]
  RUNX1 binding intensity: 6030
[3]
  ETS1 binding intensity: 1490
[4]
  RUNX1 binding intensity: 8230

## AACAAACAGTAGGCAGGAAGTGGTTAAACCGAAAGG
[1]
  ETS1 binding intensity: 8580
[2]
  RUNX1 binding intensity: 897
[3]
  ETS1 binding intensity: 28900
[4]
  RUNX1 binding intensity: 3590

## GACAGCAACTCCACTTCCTGTGGGCGAGGGCCCTGT
[1]
  ETS1 binding intensity: 1850
[2]
  RUNX1 binding intensity: 835
[3]
  ETS1 binding intensity: 2270
[4]
  RUNX1 binding intensity: 1790

## GACAGGAAGTGACCTCAATTTCCCCGGCCACAGAAA
[1]
  ETS1 binding intensity: 2650
[2]
  RUNX1 binding intensity: 809
[3]
  ETS1 binding intensity: 4280
[4]
  RUNX1 binding intensity: 1770

## AGTTGTGTTTTAGGATGTGGTCAAAGCCCAACAGAG
[1]
  ETS1 binding intensity: 581
[2]
  RUNX1 binding intensity: 910
[3]
  ETS1 binding intensity: 2150
[4]
  RUNX1 binding intensity: 1090

## TTGGTCAGGATGTGGCTGAAGAAGCCACAAGAAAAA
[1]
  ETS1 binding intensity: 796
[2]
  RUNX1 binding intensity: 769
[3]
  ETS1 binding intensity: 943
[4]
  RUNX1 binding intensity: 1130

## CTTGTTCTATTTCCTGTTTGTGGTGAGTGACTGTCT
[1]
  ETS1 binding intensity: 4300
[2]
  RUNX1 binding intensity: 1520
[3]
  ETS1 binding intensity: 8610
[4]
  RUNX1 binding intensity: 3140

## CCTAGAACCGGAAGAGAAAGGGGCTGCGGTGCAGCA
[1]
  ETS1 binding intensity: 1680
[2]
  RUNX1 binding intensity: 845
[3]
  ETS1 binding intensity: 6270
[4]
  RUNX1 binding intensity: 1420

## CTTCTGGCGGAAGCGGCACAAGCCGCAGTACAGCGC
[1]
  ETS1 binding intensity: 1070
[2]
  RUNX1 binding intensity: 738
[3]
  ETS1 binding intensity: 2370
[4]
  RUNX1 binding intensity: 1190

## GATCCCCCTCCTCCATCCTGTGGCTTCGGGTTGCCG
[1]
  ETS1 binding intensity: 482
[2]
  RUNX1 binding intensity: 819
[3]
  ETS1 binding intensity: 420
[4]
  RUNX1 binding intensity: 1150

## GCCGTCACTTCCGTCATTCAAACCGCCCGCCAATGG
[1]
  ETS1 binding intensity: 823
[2]
  RUNX1 binding intensity: 1050
[3]
  ETS1 binding intensity: 1160
[4]
  RUNX1 binding intensity: 2520

## GAGGGCCTGGGAGGAAGTGGGTTTTGCATACAGTCC
[1]
  ETS1 binding intensity: 1870
[2]
  RUNX1 binding intensity: 673
[3]
  ETS1 binding intensity: 2510
[4]
  RUNX1 binding intensity: 1330

## CCCTGGACGGGAAGCGGCGGCCAGATCCGCAAGCCC
[1]
  ETS1 binding intensity: 584
[2]
  RUNX1 binding intensity: 808
[3]
  ETS1 binding intensity: 747
[4]
  RUNX1 binding intensity: 940

## ACTGCACGGCTGGGAGGATGTGGTCACACACGCCAC
[1]
  ETS1 binding intensity: 1380
[2]
  RUNX1 binding intensity: 869
[3]
  ETS1 binding intensity: 11400
[4]
  RUNX1 binding intensity: 1350

## AGGTTAATACCCGGAACTACCACAACCGTCTTCCCT
[1]
  ETS1 binding intensity: 772
[2]
  RUNX1 binding intensity: 1020
[3]
  ETS1 binding intensity: 862
[4]
  RUNX1 binding intensity: 985

## GGTCTCTGCTTCCGGTCCTTGTGGTAGCACCTCTGT
[1]
  ETS1 binding intensity: 4510
[2]
  RUNX1 binding intensity: 936
[3]
  ETS1 binding intensity: 5180
[4]
  RUNX1 binding intensity: 2710

## CCCCCTGAACATCCGGGGCCTTTTAACCGCCCACGG
[1]
  ETS1 binding intensity: 1290
[2]
  RUNX1 binding intensity: 937
[3]
  ETS1 binding intensity: 1690
[4]
  RUNX1 binding intensity: 1790
